From PubChem BioAssay (EPA / NIEHS) come the findings set out here.

Inconclusive results are not listed. Calls of active or inactive are those of the source. The calls were made as follows, unless noted: active = hit-call score of the fitted dose curve at least 0.9, where 1 is the maximum; inactive = score below 0.9.

Assay [1] is described as follows: CCTE_Simmons_MITO_max_resp_rate: CCTE's HepG2 Seahorse XF Respirometric Screening Assay at Maximal Respiratory State [uncoupled], Simmons Lab (AID 2284002). To be noted: actives raise or lower the signal. Put shortly:
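HepG2, Seahorse XF96, maximal OCR post-FCCP. Cpd 125 nM–100 uM final (7 conc), n=3 biological. Kinetic reads every 6 min (3 min mix/3 min measure) over 72 min; fit bidirectional vs DMSO.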

Assay [2] in a line: CCTE_Simmons_MITO_inhib_resp_rate: CCTE's HepG2 Seahorse XF Respirometric Screening Assay at Inhibited Respiratory State [full ETC block], Simmons Lab (AID 2284006). The following applies: actives raise or lower the signal. The method in brief:
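This endpoint is the respiration rate remaining after rotenone/antimycin A block, in HepG2 cells on a Seahorse XF96. Chemicals spanned 125 nM–100 uM final, in three biological replicates. OCR was read every 6 minutes for 72 minutes and compared with DMSO vehicle.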

Assay [3] in a line: CCTE_Shafer_MEA_acute_spike_number: CCTE's Neural Acute Assay for Total Number of Spikes, Shafer Lab (AID 2284008).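 As to AC50: curve fitted for decrease in spike count so AC50 reflects inhibitors.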 Put shortly:
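Rat cortical cultures, DIV 13/15, 37 C. 40 min baseline rec, cpd 0.03-40 uM, 40 min post-dose rec. Band-pass 300-5000 Hz, spike threshold 8x rms; % change in spike count per well, DMSO neg ctrl, loss-of-signal fit.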

Assay [4] can be described thus: CCTE_Shafer_MEA_acute_firing_rate_mean: CCTE's Neural Acute Assay for Mean Firing Rate, Shafer Lab (AID 2284009).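 Also: analyzed for loss of signal so actives lower firing rate relative to DMSO.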 Put shortly:
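Primary rat cortical neurons on 16-electrode MEA wells were exposed on DIV 13 or 15 to compound (0.03-40 uM). Spike counts per recording time, averaged over electrodes, were compared between 40-min baseline and 40-min post-exposure recordings as percent change.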

The nature of assay [5]: CCTE_Harrill_HTTr_Viability_MCF7: CCTE's 6-hour Cell Viability Assessment for the High-Throughput Transcriptomics (HTTr) Platform, in MCF-7 cells cultured in DMEM + 10% fetal bovine serum, Harrill Lab (AID 2284010). Put shortly: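 Propidium iodide exclusion, imaged by high-content analysis, gauged viability after a six-hour exposure across eight concentrations. Cells were MCF-7 grown in DMEM with 10% fetal bovine serum; fits run in both directions against DMSO.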

Assay [6] is described as follows: CCTE_Harrill_HTTr_Apoptosis_MCF7: CCTE's 6-hour Apoptosis Assessment for the High-Throughput Transcriptomics (HTTr) Platform, in MCF-7 cells cultured in DMEM + 10% fetal bovine serum, Harrill Lab (AID 2284011). Put shortly: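 Read-out: CellEvent Caspase 3/7 Green signal by high content imaging, gain-of-signal indicating apoptosis. MCF-7 cells, DMEM + 10% FBS, eight-point dilution series, 6 h exposure. Curves fitted bidirectionally relative to DMSO negative control.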

Assay [7] in a line: CCTE_Harrill_HTTr_CellCount_MCF7: CCTE's Cell Proliferation Assessment for the High-Throughput Transcriptomics (HTTr) Platform, Harrill Lab (AID 2284012; active = hit-call score of the fitted dose curve at least 0.9, where 1 is the maximum;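 also: cells exposed to compound for six hours; intended direction is loss of nuclei count meaning fewer cells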). The method in brief: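 Cell count from high-content imaging of Hoechst-labeled nuclei serves as viability/growth readout. Chemicals were applied to MCF-7 cells in eight concentrations for six hours, with fitting in both directions relative to DMSO.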

Assay [8] can be described thus: CCTE_Shafer_MEA_acute_burst_number: CCTE's Neural Acute Assay for Single-Electrode Bursts, Shafer Lab (AID 2284013). Put shortly: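 Primary rat cortical neurons on 16-electrode MEA wells, DIV 13 or 15, exposed to compound (0.03-40 uM; ≥3 wells); 40-min recordings at 37 C before and after treatment. Burst count expressed as percent change from baseline, DMSO as negative control.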

Assay [9] can be described thus: CCTE_Shafer_MEA_acute_per_burst_spike_number_mean: CCTE's Neural Acute Assay for Average Number of Spikes Per Burst, Shafer Lab (AID 2284015).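 Also: hits are decreases in mean spikes per burst versus baseline.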 The method in brief:
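Rat primary cortical neurons on 48-well MEAs (DIV 13 or 15) were treated with 0.03-40 uM compound at 37 C. Mean spikes per burst over 40 min were recorded before and after exposure and expressed as percent change from baseline, relative to DMSO.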

The nature of assay [10]: CCTE_Shafer_MEA_acute_burst_percentage_mean: CCTE's Neural Acute Assay for Percentage of Spikes in a Burst, Shafer Lab (AID 2284017).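 As to AC50: curve fitted for loss of signal so potency reflects decreased burst percentage.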 The method in brief: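 Primary rat cortical neurons on 48-well MEA plates, treated on DIV 13 or 15 at 0.03-40 uM. Spikes detected at 8x rms noise at 37C; percent change from 40-min baseline to 40-min post-dose recording, fitted versus DMSO.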

A short description of assay [11]: CCTE_Shafer_MEA_acute_burst_percentage_std: CCTE's Neural Acute Assay for Standard Deviation of Burst Percentage, Shafer Lab (AID 2284018).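 Also: fitted in the negative direction so actives lower burst percentage SD.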 Put shortly:
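Value is percent change from baseline in the across-electrode SD of spikes-in-bursts percentage, wells with >/= 10 active electrodes. Acute 40-min exposure to 0.03-40 uM on DIV 13 or 15 rat cortical cultures, recorded at 37 C after 40-min baseline.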

Assay [12] can be described thus: CCTE_Shafer_MEA_acute_per_network_burst_spike_number_mean: CCTE's Neural Acute Assay for Average Number of Spikes in a Network Burst, Shafer Lab (AID 2284019).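 As to AC50: curve fitted for loss of signal so actives reduce spikes per network burst.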 Put shortly:
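Percent change from baseline in mean spikes per network burst, spikes detected at 8x rms noise. Each compound at 0.03-40 uM in at least three wells of rat cortical cultures, recorded 40 min before and 40 min during exposure.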

Assay [13] is described as follows: CCTE_Shafer_MEA_acute_per_network_burst_electrodes_number_mean: CCTE's Neural Acute Assay for Mean Number of Electrodes in a Network Burst, Shafer Lab (AID 2284021).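 Also: curves fitted for decreases only so hits reduce electrodes per burst.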 The method in brief:
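Readout: % change in mean electrodes active per network burst, post- vs pre-treatment, each well. Spikes detected at 8x rms noise after 300-5000 Hz band-pass; rat cortical cultures, DIV 13/15, compounds 0.03-40 uM, DMSO baseline.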

Assay [14] can be described thus: CCTE_Shafer_MEA_acute_network_burst_percentage: CCTE's Neural Acute Assay for Percentage of Network Bursts, Shafer Lab (AID 2284022).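 Also: curves fitted for loss so actives lower network burst percentage.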 The method in brief: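 Rat cortical cultures, DIV 13/15; 20 min equilibration, 40 min baseline, compound 0.03-40 uM, 40 min recording, 37 C. Spikes: 300-5000 Hz band-pass, threshold 8x rms noise. Readout: % change in network-burst spike fraction; loss direction vs DMSO.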

Assay [15] can be described thus: CCTE_Shafer_MEA_acute_cross_correlation_HWHM: CCTE's Neural Acute Assay for Cross Correlation at Half Width at Half Maximum, Shafer Lab (AID 2284026).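 Also: percent change per well from pre-dose baseline in spike cross-correlogram half width; hits are a decrease in cross-correlogram half width relative to DMSO.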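 As to outcome: spontaneous network firing of rat primary cortical neurons on multiwell microelectrode arrays.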 The method in brief: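 Read-out: half width at half maximum of action-potential cross-correlogram, percent change versus pre-treatment baseline, fitted in loss direction against DMSO. Rat cortical cultures, DIV 13 or 15, dosed 0.03-40 uM, 40-min recordings at 37 C.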

The nature of assay [16]: CCTE_Shafer_MEA_acute_synchrony_index: CCTE's Neural Acute Assay for Synchrony, Shafer Lab (AID 2284027).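 Also: network synchrony index of spontaneous spiking in primary rat cortical neurons on MEAs; fitted for loss of signal so actives lower synchrony relative to DMSO.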 Put shortly:
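The synchrony index is taken as percent change per well between a 40 min baseline and a 40 min recording with compound (0.03–40 uM), at 37C. Rat cortical cultures on multiwell MEAs at DIV 13 or 15, spike threshold 8× rms noise.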

Assay [17] can be described thus: CCTE_Shafer_MEA_acute_interburst_interval_mean: CCTE's Neural Acute Assay for Mean Interburst Interval, Shafer Lab (AID 2284016).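 Also: percent change of mean interburst interval versus each well's own pre-dose baseline; curves fitted for decrease in interburst interval relative to DMSO.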 Put shortly:
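Rat primary cortical neurons on 48-well MEAs at DIV 13 or 15 were exposed acutely to 0.03-40 uM. Spikes detected at 8x rms noise, 37 C. Mean interburst interval from 40 min recordings expressed as percent change from 40 min pre-treatment baseline.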

`Cn1c(-c2ccccc2)cc(-c2ccccc2)[n+]1C`: the concentration at half-maximal activity (AC50) in assay [1] was 20 µM (active); in assay [3], 1.05 µM (active); in assay [4], 1.05 µM (active); in assay [8], 1.15 µM (active); in assay [10] it was 31.4 µM (active); in assay [13], 20 µM (active). Besides, the AC50 in assay [14] is 28 µM (active); in assay [15] it was 20 µM (active); in assay [16], 36.8 µM (active). Further, the compound was classed as inactive in assay [2], in assay [5], in [6], in assay [7], in assay [9] and in assay [11]. The compound was called inactive in assay [12].
`CN/C(=N\[N+](=O)[O-])NCc1cnc(Cl)s1`: the outcome in [3], in assay [4], in assay [5], in assay [6], in assay [7] and in assay [8] was inactive. The result in [9], in assay [17], in [10], in assay [11], in assay [12] and in assay [13] was inactive. The outcome in [14], in [15] and in assay [16] was inactive.
Regarding `COCC(=O)N(c1c(C)cccc1C)C(C)C(=O)OC` (stereo not drawn), the call in [1], in assay [2], in [3], in assay [4], in assay [5] and in [6] was inactive. For the same compound, the call in assay [8], in assay [9], in assay [17], in [10], in assay [11] and in assay [12] was inactive. Also, the call in [13], in [14], in [15] and in [16] was inactive.
Consider `CO/N=C(/C1=NOCCO1)c1ccccc1Oc1ncnc(Oc2ccccc2Cl)c1F`, for which the half-maximal activity concentration (AC50) is 4.35 µM (active) in assay [1]; 6.67 µM (active) in assay [2]; 7.05 µM (active) in assay [3]; 7.18 µM (active) in assay [4]; 20 µM (active) in [9]; 20 µM (active) in [10]. Further, the AC50 in assay [15] and in [16] was 20 µM (active) in each case. The outcome in assay [5], in assay [6], in [7], in assay [8], in [17] and in assay [11] was inactive. Further, the outcome in assay [12], in [13] and in assay [14] was inactive.
Take `CC(C)N1C(=O)c2ccccc2NS1(=O)=O`: the compound was classed as inactive in assay [3], in assay [4], in [5], in [6], in assay [7] and in [8]. For the same compound, the outcome in [9], in assay [17], in assay [10], in assay [11], in assay [12] and in [13] was inactive. For the same compound, the compound was called inactive in assay [14], in assay [15] and in assay [16].
Regarding `CCOP(=O)(OCC)Oc1nc(Cl)c(Cl)cc1Cl`, the AC50 in assay [1] was 49.8 µM (active); in assay [3], 3.95 µM (active); in [4], 3.95 µM (active); in assay [9], 0.00298 µM (active); in [10], 34.9 µM (active); in assay [11], 32.5 µM (active). In addition, the concentration at half-maximal activity (AC50) in assay [12] was 0.00674 µM (active); in assay [13], 0.0114 µM (active); in assay [15], 34.8 µM (active); in [16] it was 0.0262 µM (active). Moreover, the compound was classed as inactive in assay [2], in assay [5], in [6], in [7], in assay [8] and in [17]. For the same compound, the compound was called inactive in [14].
`CC(C)N1C(=O)N(c2ccccc2)CSC1=NC(C)(C)C`: the compound was called inactive in [1], in assay [2], in assay [5], in assay [6], in assay [7] and in [17]. For the same compound, the compound was called inactive in assay [11]. Besides, the half-maximal activity concentration (AC50) is 5.21 µM (active) in [3]; 5.27 µM (active) in [4]; 4.94 µM (active) in [8]; 20 µM (active) in assay [9]; 20 µM (active) in assay [10]; 13.5 µM (active) in assay [12]. For the same compound, the AC50 in [13] is 17.4 µM (active); in assay [14] it was 26.5 µM (active); in assay [15], 20 µM (active); in [16], 23.2 µM (active).

As a reminder, the AC50 is the concentration at which the activity in the assay is half-maximal.
